In PubChem BioAssay (NCATS):
Results filed as inconclusive are left out. A number with no mark means an inactive call. The source made the active and inactive calls. The call rests on the fitted dose curve; in most records, active means well fitted inhibition curve with a large enough effect; inconclusive means small, poorly fitted or top-dose-only effect; inactive means no such curve, though single readings can be large or run the other way.

What follows are compounds tested against Aldehyde dehydrogenase 1A1 (Homo sapiens) (UniProt P00352) (assay: qHTS for Inhibitors of the Aldehyde Dehydrogenase Family (ALDH1A1) Confirmatory screens (AID 2061316; further: nearly all actives have a fitted effect of over 65% in size)). Conditions: ALDH inhibition qHTS; series mostly up to 47.3 µM; activity change, negative = inhibition: at the top concentration.
On the % scale 0 is the no-effect control and ±100 the full control effect; potency means the concentration at half of the fitted maximal effect.

Row | SMILES | activity change, negative = inhibition | Potency
1 | CN1CCc2cc(O)cc3c2[C@H]1Cc1ccc(O)c(O)c1-3 | -42.5% | 
2 | NC(=O)COc1c(F)cc(SCCNS(=O)(=O)c2ccccc2)cc1F |  | 14.2 µM (active)
3 | C[N+](C)(C)CC#CCOC(=O)Nc1cccc(Cl)c1 |  | 22.5 µM (active)
